Reference: PubChem BioAssay (Tox21)
Results filed as inconclusive are left out. Activity calls are given as the source filed them. Unless noted, calls come from the whole dose curve; as a rule, active = well fitted curve in the direction sought with a large enough effect in the repeat runs; inconclusive = weak or mixed curves; inactive = no such curve, though single readings can be large; an effect the other way counts as inactive or inconclusive.

Key:
[1] = A CellTox Green Cytotoxicity Assay to monitor cytotoxicity in HEK293 cells - 32 hour (AID 1224881); note: nearly all actives have a fitted effect of over 40% in size
In short: (§1)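 Fluorescence from a DNA-binding dye excluded by viable cells was measured repeatedly in the same HEK293 wells (600 cells/well) during continuous compound exposure at 37 C. Each assay gives one read point: 0, 8, 16, 24, 32 or 40 h.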

[2] = A CellTox Green Cytotoxicity Assay to monitor cytotoxicity in HepG2 cells - 0 hour (AID 1224882); note: nearly all actives have a fitted effect of over 35% in size
In short: (§2)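 Real-time cytotoxicity: fluorescence of a cell-impermeant cyanine dye binding DNA of dead HepG2 cells, measured repeatedly (0–40 h) during compound exposure at 37 C. Cells seeded 600/well with reagent, dosed after 5 h.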

[3] = A CellTox Green Cytotoxicity Assay to monitor cytotoxicity in HepG2 cells - 32 hour (AID 1224883); note: nearly all actives have a fitted effect of over 50% in size
In short: as §2

[4] = A CellTox Green Cytotoxicity Assay to monitor cytotoxicity in HEK293 cells - 8 hour (AID 1224884); note: nearly all actives have a fitted effect of over 35% in size
In short: as §1

[5] = qHTS RealTime-Glo MT Cell Viability Assay in HepG2 cells - 16 hour (AID 1224885); note: nearly all actives have a fitted effect of over 50% in size
In short: (§3)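 Tox21 10K library screened in qHTS format on HepG2 cells carrying RealTime-Glo reagents. Compounds were added after a 5 h preincubation, and the luminescent signal from continuous culture was measured repeatedly during 40 h treatment.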

[6] = qHTS RealTime-Glo MT Cell Viability Assay in HEK293 cells - 24 hour (AID 1224886); note: nearly all actives have a fitted effect of over 50% in size; note: potency is the fitted concentration of half-maximal effect
In short: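 Luminescence generated by NanoLuc from substrate produced by living HEK293 cells served as the viability signal. Each value reflects the reading at its stated time point during continuous 40 h compound exposure at 37 C.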

[7] = qHTS RealTime-Glo MT Cell Viability Assay in HEK293 cells - 8 hour (AID 1224887); note: top concentration of the series differs between compounds; nearly all actives have a fitted effect of over 50% in size
In short: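 Luminescence, which tracks viable cell number through reduction of the prosubstrate to a NanoLuc substrate, was read over continuous 37 C culture. Cells (600/well) were premixed with reagent and rested 5 h before 23 nL of compound in DMSO was pinned.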

[8] = A CellTox Green Cytotoxicity Assay to monitor cytotoxicity in HEK293 cells - 16 hour (AID 1224888); note: nearly all actives have a fitted effect of over 35% in size
In short: as §1

[9] = qHTS RealTime-Glo MT Cell Viability Assay in HepG2 cells - 0 hour (AID 1224889); note: nearly all actives have a fitted effect of over 50% in size; note: potency is the fitted concentration of half-maximal effect
In short: as §3

[10] = A CellTox Green Cytotoxicity Assay to monitor cytotoxicity in HepG2 cells - 8 hour (AID 1224890); note: nearly all actives have a fitted effect of over 45% in size
In short: as §2

[11] = qHTS assay to identify small molecule antagonists of the estrogen receptor alpha (ER-alpha) signaling pathway using the BG1 cell line in the presence of 0.1 nM 17-beta-estradiol - cell viability counter screen (AID 1259241); note: nearly all actives have a fitted effect of over 40% in size
In short: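 Live-cell protease activity (CellTiter-Fluor fluorescence, 30 min) was read in the same wells after VM7Luc4E2 cells had been exposed to compounds with 0.1 nM 17beta-estradiol for 22 hr at 37C.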

[12] = qHTS assay to identify small molecule antagonists of the androgen receptor (AR) signaling pathway using the MDA cell line in the presence of 0.5 nM R1881 - cell viability counter screen (AID 1259242); note: nearly all actives have a fitted effect of over 45% in size
In short: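 Live-cell protease activity was measured by CellTiter-Fluor fluorescence after 30 min. Before that, MDA-kb2 MMTV-luciferase cells had 16 hr at 37C without CO2, exposed to test compounds and 0.5 nM R1881 final.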

[13] = qHTS assay to identify small molecule HDAC inhibitors (AID 1259364); note: top concentration of the series differs between compounds; nearly all actives have a fitted effect of over 45% in size
In short: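 Luminescence read after 30 min room-temperature HDAC-Glo incubation measures cellular class I/II HDAC activity. Compounds were applied for 2 hr at 37 C to HCT-116 wild-type cells seeded the day before.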

[14] = qHTS assay to identify small molecule agonists of the sonic hedgehog signaling (Shh) pathway - cell viability counter screen (AID 1259366); note: nearly all actives have a fitted effect of over 50% in size
In short: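 CellTiter-Fluor fluorescence read-out, 1 hr at 37C, added after 23hr compound exposure. Cells: 3T3 Gli1-Luc, an NIH/3T3 clone with stably integrated Gli1-Luc reporter, plated 4hr before compound.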

[15] = qHTS assay to identify small molecule agonists of the sonic hedgehog signaling (Shh) pathway (AID 1259368; calls by dose curve;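 note: NIH/3T3-derived 3T3Gli1-Luc cells carrying a stable Gli1-driven firefly luciferase reporter; series mostly up to about 92 µM; nearly all actives have a fitted effect of over 15% in size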)
In short: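 Luminescence was read after 30 min at room temperature with luciferase reagent. Before that, 3T3Gli1-Luc cells (NIH/3T3 clone, stable Gli1-Luc reporter; 2,000/well) were exposed to compounds for 24 hr at 37C, 5% CO2, compounds being added 4 hr post-plating.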

[16] = target: Estrogen receptor (Homo sapiens) (UniProt P03372); test: qHTS assay to identify small molecule antagonists of the estrogen receptor alpha (ER-alpha) signaling pathway using the BG1 cell line in the presence of 0.1 nM 17-beta-estradiol (AID 1259244); note: nearly all actives have a fitted effect of over 50% in size
Estrogen receptor (Homo sapiens), sequence (P03372 whole entry, looked up): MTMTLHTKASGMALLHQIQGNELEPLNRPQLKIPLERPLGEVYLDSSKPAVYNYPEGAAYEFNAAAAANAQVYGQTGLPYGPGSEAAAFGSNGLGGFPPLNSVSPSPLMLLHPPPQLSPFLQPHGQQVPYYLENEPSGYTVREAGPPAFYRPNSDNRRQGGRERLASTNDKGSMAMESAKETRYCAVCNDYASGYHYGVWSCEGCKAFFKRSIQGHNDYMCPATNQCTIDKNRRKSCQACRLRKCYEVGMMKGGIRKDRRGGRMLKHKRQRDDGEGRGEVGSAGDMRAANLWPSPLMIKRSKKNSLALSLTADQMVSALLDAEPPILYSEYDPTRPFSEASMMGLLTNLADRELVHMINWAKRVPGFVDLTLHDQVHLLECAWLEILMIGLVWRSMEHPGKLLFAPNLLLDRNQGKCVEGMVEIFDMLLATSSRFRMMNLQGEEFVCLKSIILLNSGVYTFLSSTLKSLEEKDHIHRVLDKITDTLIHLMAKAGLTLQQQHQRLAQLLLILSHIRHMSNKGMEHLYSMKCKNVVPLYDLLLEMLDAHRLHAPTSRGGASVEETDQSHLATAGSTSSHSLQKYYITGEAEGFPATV
In short: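 Luciferase luminescence (ONE-Glo, 30 min at room temperature) was read after 22 hr at 37C exposure to compounds plus 17beta-estradiol at 0.1 nM final. Cells were VM7Luc4E2 with endogenous ER-alpha and an ERE-driven luciferase, pre-cultured 5 days in hormone-depleted medium.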

[17] = qHTS assay to identify small molecule HDAC inhibitors - cell viability counter screen (AID 1259365)
In short: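 HCT-116 (wild type), 1,500 cells/well, overnight 37C/5% CO2; compound in DMSO 2hr; CellTiter-Glo 30min RT; luminescence read.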

[18] = qHTS assay to identify small molecule antagonists of the sonic hedgehog signaling (Shh) pathway - cell viability counter screen (AID 1259367); note: nearly all actives have a fitted effect of over 55% in size
In short: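 Viability was read by CellTiter-Fluor fluorescence in the same wells, reagent added 23 hr into compound treatment and incubated 1 hr at 37C. The 3T3 Gli1-Luc reporter cells (2,000/well) received conditioned medium after compound and ran 24 hr.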

[19] = target: Androgen receptor (Homo sapiens) (UniProt P10275); test: qHTS assay to identify small molecule antagonists of the androgen receptor (AR) signaling pathway using the MDA cell line in the presence of 0.5 nM R1881 (AID 1259243); note: nearly all actives have a fitted effect of over 50% in size; note: potency is the fitted concentration of half-maximal effect
Androgen receptor (Homo sapiens), sequence (P10275 whole entry, looked up): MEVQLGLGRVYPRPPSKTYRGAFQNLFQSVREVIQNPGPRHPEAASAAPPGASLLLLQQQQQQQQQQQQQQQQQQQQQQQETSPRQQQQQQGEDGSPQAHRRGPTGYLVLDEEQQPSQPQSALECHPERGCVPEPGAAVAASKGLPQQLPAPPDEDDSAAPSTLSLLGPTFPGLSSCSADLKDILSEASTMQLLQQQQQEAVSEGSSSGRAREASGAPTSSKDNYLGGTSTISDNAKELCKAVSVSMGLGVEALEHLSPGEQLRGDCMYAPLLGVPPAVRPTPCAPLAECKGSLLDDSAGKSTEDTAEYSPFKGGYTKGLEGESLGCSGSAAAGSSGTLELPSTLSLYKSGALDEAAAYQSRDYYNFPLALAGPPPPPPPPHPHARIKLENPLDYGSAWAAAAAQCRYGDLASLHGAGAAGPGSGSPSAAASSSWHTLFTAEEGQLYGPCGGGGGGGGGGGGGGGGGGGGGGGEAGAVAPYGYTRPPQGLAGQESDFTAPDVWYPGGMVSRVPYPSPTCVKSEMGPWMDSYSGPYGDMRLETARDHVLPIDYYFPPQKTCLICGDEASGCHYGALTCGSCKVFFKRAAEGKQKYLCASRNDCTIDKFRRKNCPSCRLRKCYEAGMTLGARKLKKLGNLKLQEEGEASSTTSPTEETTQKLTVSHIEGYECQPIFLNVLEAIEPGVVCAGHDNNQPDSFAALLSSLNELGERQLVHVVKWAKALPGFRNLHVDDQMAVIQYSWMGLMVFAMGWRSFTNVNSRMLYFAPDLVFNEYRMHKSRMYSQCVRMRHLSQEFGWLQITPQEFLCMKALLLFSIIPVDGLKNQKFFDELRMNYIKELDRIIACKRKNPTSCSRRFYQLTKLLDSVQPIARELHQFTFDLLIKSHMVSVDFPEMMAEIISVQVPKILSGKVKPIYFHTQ
In short: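 Luminescent reporter readout (ONE-Glo, 30 min, room temperature) after 16 hr co-treatment of MDA-kb2 cells with test compounds and 0.5 nM R1881 final, at 37C without CO2. The MMTV-driven luciferase responds to both AR and GR.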

[20] = qHTS assay to identify small molecule phospholipidosis (PLD) inducers (AID 1259344; active = well fitted curve in the direction sought with a large enough effect; an effect the other way counts as inactive or inconclusive)
In short: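 Phospholipid accumulation was scored by imaging: fixed, Hoechst-counterstained HepG2 cells stained with LipidTOX Red after 24 h compound exposure at 37 C. Read-outs were pit count and pit intensity per well or per cell, with amiodarone and DMSO controls.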

Measured: Potency

C[C@]1(O)CC[C@H]2[C@@H]3CCC4=CC(=O)CC[C@]4(C)[C@@]3(F)[C@@H](O)C[C@@]21C
active: [9] 12.4 µM
not listed: [16] | [17] | [18] | [19] | [20]
inactive: all other assays above

ClC(Cl)(Cl)C(Cl)(Cl)Cl
not listed: [19] | [20]
inactive: all other assays above

COP(=S)(OC)Oc1c(Cl)cc(C)cc1Cl
not listed: [15] | [19] | [20]
inactive: all other assays above

CCOP(=S)(OCC)Oc1ncn(-c2ccccc2)n1
not listed: [12] | [16] | [20]
inactive: all other assays above

O=C(O)C(Br)CBr (stereo not given)
not listed: [18] | [19] | [20]
inactive: all other assays above

Cc1ncsc1CCCl
not listed: [10] | [19]
inactive: all other assays above

CN1CCC(N(Cc2ccccc2)c2ccccc2)CC1
not listed: [12] | [19] | [20]
inactive: all other assays above

COC(=O)c1ccccc1S(=O)(=O)NC(=O)Nc1nc(C)cc(C)n1
not listed: [9] | [16] | [19] | [20]
inactive: all other assays above

C1CCC(C2CCCCC2)CC1
not listed: [10] | [12] | [14] | [19] | [20]
inactive: all other assays above

CC(Oc1ccc(Oc2ncc(C(F)(F)F)cc2Cl)cc1)C(=O)O (stereo not given)
not listed: [8] | [16] | [20]
inactive: all other assays above

CCOP(=S)(OCC)SCSP(=S)(OCC)OCC
not listed: [9] | [10] | [14] | [19] | [20]
inactive: all other assays above

CCCSC(=O)N(CCC)CCC
not listed: [9] | [14] | [16] | [18] | [19] | [20]
inactive: all other assays above

CNC(=O)Oc1cccc(C(C)C)c1
not listed: [10] | [12] | [16] | [18] | [19] | [20]
inactive: all other assays above

COc1cc(C[C@@H](C)N)c(OC)cc1C
not listed: [9] | [13] | [18] | [19] | [20]
inactive: all other assays above

O=C1OC(CCN2CCCCC2)OC1(c1ccccc1)c1ccccc1 (stereo not given)
not listed: [10] | [13] | [14] | [16] | [20]
inactive: all other assays above

N#CCNCC#N
not listed: [10] | [13] | [14] | [19] | [20]
inactive: all other assays above

O=[N+]([O-])c1cccc2c([N+](=O)[O-])cccc12
active: [6] 49.2 µM | [19] 61.4 µM
not listed: [9] | [11] | [12] | [16] | [20]
inactive: all other assays above
